# Screening data as filed in PubChem BioAssay.
# Pol kappa inh-1 – inhibitors of human DNA polymerase kappa; purified Pol kappa, fluorescent DNA synthesis assay, 10 min; Potency, µM (titrated, usually from 107 µM), without a hit: at the top dose activity, negative = inhibition, most hits filed as inhibitors; actives 0.53% (n = 400,000); AID 588579; note: potency is the fitted concentration of half-maximal effect; % is set by controls: 0 for no effect and ±100 for the full control effect
#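 50 nM final substrate added after 15 min RT preincubation of 10 nM Pol kappa with compound; fluorescence read at 0 and 10 min.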
# Pol eta inh-1 – blocks human DNA polymerase eta activity | recombinant Pol eta, fluorescent DNA replication assay | Potency, µM (series often up to 114 µM), for the others: top-dose activity change, negative = inhibition, actives largely listed as inhibitors | actives 1.2% (n = 390,000) | AID 588591; note: potency is the fitted concentration of half-maximal effect; % is set by controls: 0 for no effect and ±100 for the full control effect
# Target sequence (Q9Y253 whole entry, looked up): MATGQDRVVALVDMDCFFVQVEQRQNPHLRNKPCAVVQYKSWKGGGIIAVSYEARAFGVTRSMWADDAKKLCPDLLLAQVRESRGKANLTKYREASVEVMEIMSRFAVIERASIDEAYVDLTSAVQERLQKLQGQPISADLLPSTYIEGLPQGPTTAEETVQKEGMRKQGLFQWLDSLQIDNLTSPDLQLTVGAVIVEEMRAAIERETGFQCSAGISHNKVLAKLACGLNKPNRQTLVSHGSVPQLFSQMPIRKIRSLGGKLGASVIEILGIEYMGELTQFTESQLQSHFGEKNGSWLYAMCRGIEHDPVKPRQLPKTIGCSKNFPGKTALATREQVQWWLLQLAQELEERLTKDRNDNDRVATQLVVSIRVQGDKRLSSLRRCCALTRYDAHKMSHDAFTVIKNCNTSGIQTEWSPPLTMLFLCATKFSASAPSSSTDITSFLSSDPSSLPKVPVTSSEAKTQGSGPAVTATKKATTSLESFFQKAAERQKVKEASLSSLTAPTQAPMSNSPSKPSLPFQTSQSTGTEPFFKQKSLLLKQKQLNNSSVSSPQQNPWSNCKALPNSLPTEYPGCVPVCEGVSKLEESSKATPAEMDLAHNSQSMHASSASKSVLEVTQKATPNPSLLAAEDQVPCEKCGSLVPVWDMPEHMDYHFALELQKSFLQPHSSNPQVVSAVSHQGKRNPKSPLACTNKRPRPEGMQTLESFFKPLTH
#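 Fluorescent replication assay: 50 nM final substrate added after a 15 min room-temperature compound preincubation with 10 nM enzyme. Signal taken at 0 min and again at 10 min.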
# ALOX12 inh – blocks human arachidonate 12S-lipoxygenase | actives 1.1% (n = 580,000) | Potency, µM (highest dose often 108 µM), for inactives: top-dose activity change, negative = inhibition, actives largely listed as inhibitors | purified 12hLO, xylenol orange hydroperoxide absorbance | P18054; note: potency is the fitted concentration of half-maximal effect; % is set by controls: 0 for no effect and ±100 for the full control effect
#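 Purified human 12hLO at 150 nM in 25 mM Hepes, 0.01% Triton X-100, pH 7.0, preincubated 15 min at room temperature with compound. Reaction started with 40 uM arachidonic acid, 30 min at room temperature. Hydroperoxide measured by Fe-xylenol orange, 573/405 nm absorbance ratio.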
# PI5P4K alpha inh – PI5P4K alpha (human) kinase inhibition. max response, %. P48426. PI5P4Kalpha enzyme, ADP-Glo luminescence, 60 min; hits give low values. AID 652105. actives 1.2% (n = 330,000); active = max response of -50% or lower; inconclusive = between -30% and -50%; inactive = -30% or higher; note: value at the top dose of about 77 µM; % is set by controls: 0 for no effect and ±100 for the full control effect
#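 Compounds were pin-transferred onto PI5P4Kalpha and substrate in HEPES pH 7.4 buffer with EGTA, CHAPS and 5% DMSO. ATP (5 microM final) started the reaction, which ran 60 minutes at room temperature before ADP-Glo detection.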
# Pol beta inh – blocks human DNA polymerase beta activity; P06746; Pol beta primer extension/strand displacement, fluorescence kinetic; Potency, µM (top dose mostly 114 µM), inactives show top-dose activity change, negative = inhibition, hits mostly inhibitors; actives 1.3% (n = 340,000); AID 485314; note: potency is the fitted concentration of half-maximal effect; % is set by controls: 0 for no effect and ±100 for the full control effect
#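 Curves were derived by four-parameter Hill fits of normalized qHTS data. The kinetic fluorescent primer-extension read was taken at 0 and 10 min after 50 nM substrate, following a 15 min room-temperature preincubation of 10 nM enzyme with compounds.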
# POLI inh – inhibitors of human DNA polymerase iota; Q9UNA4; Pol iota fluorescent replication assay, 10 min; Potency, µM (series often up to 115 µM), inactives show at the top dose activity, negative = inhibition, usual class: inhibitors; actives 1% (n = 390,000); AID 588590; note: potency is the fitted concentration of half-maximal effect
#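 Pol iota at 10 nM preincubated 15 min with compounds at room temperature; reaction started with fluorescent substrate, 50 nM final. Fluorescence read kinetically at 0 and 10 min; buffer-only wells as negative control.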
# Pol kappa inh-2 – confirmation of human DNA polymerase kappa inhibitors; Potency, µM, usual class: inhibitors; AID 720501; actives 76% (n = 920); purified Pol-kappa, fluorescent strand-displacement substrate; shares compounds with Pol eta inh-1; note: potency is the fitted concentration of half-maximal effect
# Pol eta inh-2 – confirmation of human DNA polymerase eta inhibitors | shares compounds with Pol eta inh-1 | Potency, µM, actives largely listed as inhibitors | Pol eta primer extension, TAMRA/BHQ fluorescence, 10 min | AID 720502 | actives 64% (n = 2,600); note: potency is the fitted concentration of half-maximal effect
# * = called active by the depositor; ? = inconclusive; . = no result shown; [ ] = another dose, or the depositor's remark. Shown are actives, neighbours in structure and some others; about 2.9% of the full set was active somewhere. Unless noted, calls come from the whole dose curve; as a rule, active = well fitted inhibition curve with a large enough effect; inconclusive = small, poorly fitted or top-dose-only effect, or another doubt; inactive = no such curve, though single readings can be large or run the other way.
SMILES,Pol kappa inh-1,Pol eta inh-1,ALOX12 inh,PI5P4K alpha inh,Pol beta inh,POLI inh,Pol eta inh-2,others
COc1cc2ccccc2cc1C(=O)N1CCN(CC(=O)Nc2ccc(F)cc2)CC1,.,.,-3%,.,.,.,.,
CC(C)(C)NC(=O)CSc1nnc(NC(=O)c2ccccc2Cl)s1,-12%,-6%,-7%,0,1%,-12%,.,
COc1ccc(CN(C)C(=O)COc2cccc(-c3nc(-c4ccc(OC)cc4)no3)c2)cc1,.,.,-21%,.,.,.,.,
CC1=NN(c2cccc(C(=O)O)c2)C(=O)/C1=C\C=C/c1ccccc1,-15%,18µM*,?,-30,0%,?,27*,
Cc1cc(C)cc(C(=O)Nc2ccc(Cl)cc2C(F)(F)F)c1,.,.,-10%,.,.,.,.,
COC(=O)C1CCN(C(=O)Cn2nc(C(=O)O)c3ccccc3c2=O)CC1,.,.,-9%,.,.,.,.,
COc1ccc2cc(C(=O)NCC3CCC3)c(C)nc2c1,.,.,18%,.,.,.,.,
CC1=NN(c2ccc(Cl)c(C(=O)O)c2)C(=O)/C1=C\c1ccc(-c2ccc(C(=O)O)cc2)o1,?,13µM*,-18%,-17,16µM*,?,?,Pol kappa inh-2=15*
O=C1NC(=S)SC1=C1CCCC1,14µM*,20µM*,?,?,22µM*,?,?,
O=C(NCc1ccco1)c1c[nH]c2ccc(S(=O)(=O)Nc3ccc(F)cc3F)cc2c1=O,-26%,50µM*,?,.,?,?,.,Pol kappa inh-2=?
CC1CCC/C=C/C(=O)c2c(O)cc(O)cc2CC(=O)O1 (centres undefined),79µM*,35µM*,25%,2,-15%,18µM*,76*,
CC(C)(C)c1ccc(-c2cc(C[C@H]3CNCC[C@H]3CC(=O)O)no2)cc1,.,.,20%[176 µM],.,.,.,.,
CCN1/C(=C/c2cc[n+](CCCS(=O)(=O)[O-])c3ccccc23)Sc2ccccc21,-12%,-5%,?,-1,?,?,.,
O=C(COC(=O)COc1ccccc1)Nc1ncc([N+](=O)[O-])s1,?,10µM*,?,-53*,.,?,30*,Pol kappa inh-2=12*
Cc1ccc(S(=O)(=O)N2[C@@H](c3ccc(Br)cc3)C(C(=O)O)=CC[C@H]2c2ccc(Cl)c(Cl)c2)cc1,-18%,89µM*,-94%,-16,.,-25%,.,Pol kappa inh-2=?
O=C(O)CNc1ccccc1C(=O)O,-66%,20µM*,0%,8,-80%,?,60*,
CC(C)CC(NC(=O)/C(=C/c1ccco1)NC(=O)c1ccc(Br)o1)C(=O)O (centres undefined),71µM*,22µM*,?,-8,0%,?,.,Pol kappa inh-2=?
S=C(NCCc1ccccc1)Nc1ccc(Cl)cc1Cl,-19%,-20%,?,-7,-17%,-8%,.,
Cc1ccc(Sc2ccc(NC(=O)c3n[nH]c(=O)c4ccccc34)cc2)cc1C,.,.,-16%,.,.,.,.,
O=C(CCc1cccs1)Nc1cccc2c1CCCC2,.,.,-9%,.,.,.,.,
Cc1ccc2c(=O)cc(C(=O)Nc3nc4ccc(Cl)cc4s3)oc2c1C,?,79µM*,?,.,6.3µM*,?,?,
CC1(C(=O)NNC(=O)c2ccc(=O)oc2)CC1Br (centres undefined),?,20µM*,?,?,?,?,34*,
Cc1c(OCC(=O)NCC(O)c2ccccc2)ccc2c3c(c(=O)oc12)CCC3 (centres undefined),1%,5%,0%,-4,9%,36%,.,
Cc1nnc(SCC(=O)Nc2nncs2)n1C(C)C,.,.,28%,.,.,.,.,
CCN(CC)S(=O)(=O)c1ccc(-c2nc(C#N)c(N3CCC(Cc4ccccc4)CC3)o2)cc1,.,.,4%,.,.,.,.,
SMILES,Pol kappa inh-1,Pol eta inh-1,ALOX12 inh,PI5P4K alpha inh,Pol beta inh,POLI inh,Pol eta inh-2,others
COc1cc(OC)c2ccc(=O)oc2c1C(CC(=O)N1CCCC1)c1ccc2c(c1)OCO2 (centres undefined),50µM*,?,-9%,?,45µM*,71µM*,?,
Cc1cc(NS(=O)(=O)c2ccc(NC(=O)c3cc4c(=O)n5ccccc5nc4s3)cc2)nc(C)n1,89µM*,20µM*,-10%,?,?,50µM*,60*,
Cc1ccccc1Nc1n[nH]c(=S)s1,.,-8%,?,?,.,.,.,
O=C(O)c1ccccc1-c1ccccc1C(=O)Nc1ccc2oc(=O)c3ccccc3c2c1,.,-9%,-8%,549,.,.,.,
Cc1cc(=O)oc2cc(OCC(=O)N3c4ccccc4NC(=O)C3(C)C)ccc12,?,56µM*,-63%,?,.,40µM*,?,
CCCCCCCCCCOc1ccc(C(=O)Oc2ccc(Cl)cc2Cc2ccccc2)cc1,.,.,-6%,.,.,.,.,
COc1cc(C(=O)NC(=S)Nc2ccc(Cl)c(C(=O)O)c2)cc(OC)c1OC,-10%,-9%,?,3,28%,22%,.,
Cc1ccc(S(=O)(=O)N(C)CCc2noc(-c3ccccc3Cl)n2)c2nsnc12,.,.,26%,.,.,.,.,
CN(C)Cc1ccccc1-c1cc(Nc2ccccc2)ncn1,-3%[60.1 µM],.,-9%,.,.,.,.,
C#Cc1ccc([C@@H]2C=C(C(=O)O)O[C@H](OCC)[C@H]2CCCO)cc1,50µM*,7.9µM*,?,0,.,?,30*,Pol kappa inh-2=4.7*
O=C(NCc1ncc(-c2ccccc2)o1)C1CCCCC1,.,.,40%,.,.,.,.,
CCS(=O)(=O)N1CCN(S(=O)(=O)c2ccc3ccccc3c2)CC1,4%,-14%,76%,7,17%,15%,.,
N#Cc1nc(-c2ccco2)oc1N1CCN(C(=O)CCCN2C(=O)NC3(CCCC3)C2=O)CC1,.,.,-28%,.,.,.,.,
N#Cc1ccc(Cl)cc1NC(=O)C12CC3CC(CC(Cl)(C3)C1)C2,.,.,-23%,.,.,.,.,
COc1ccc(CNC(=O)CCS(=O)(=O)c2ccc(Br)cc2)cc1,?,?,2%,-7,-30%,?,76*,
NC(=O)C(CC(=O)O)NC(=O)[C@@H]1CCOc2c(I)cc([N+](=O)[O-])cc2C(=O)N[C@@H](CO)C(=O)N[C@@H](Cc2ccc(O)cc2)C(=O)N1 (some centres undefined),35µM*,20µM*,.,-1,0%,?,30*,
